The results in this text go back to PubChem BioAssay (NCI).

Where “and” joins values, the source holds several entries; their conditions need not be identical. Identical values can stand only once. About 83,000 compounds went through this panel and 20% of them were active in at least one assay; those are over-represented in the sample as a whole.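 48-hour exposure, single concentration, 96-well plates; percent growth endpoint where 0 means no net growth. Active: below 10.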 Values without a mark were called inactive. Calls of active or inactive are those of the source.

This test relates to MDA-MB-468 breast. Put plainly: NCI-60 one-dose screen, 48 h (100 = growth as untreated, 0 = no growth, -100 = all killed). To be noted: 10 µM unless noted.
With `O=C(Nc1cc(Cl)cc2c1-c1ccc(Cl)cc1C2O)C(Cl)Cl` (stereo not given), the growth is -3.77% (active).
The result for `c1ccc(CO[C@H]2CO[C@H]3[C@@H]2OC[C@@H]3Oc2ccc(Nc3ncnc4ccsc34)cc2)cc1` reads 51.5%.
Consider `O=C1N(Cc2ccccc2Cl)c2ccccc2C12NN=C(c1cccc(Cl)c1)S2` (stereo not given), for which the growth was -29.6% (active).
Consider `O=[N+]([O-])c1cccc(C2c3ccccc3Oc3ccccc32)c1`, for which the growth is 95.4%.
The same measure for `CCN1C(=O)N(CC)C2C1NN=c1s/c(=C\c3cc4ccccc4[nH]3)c(=O)n12` (stereo not given): -9.55% (active); for `NC1CCC(Nc2nc(NCc3cc(Cl)ccc3O)c3ncn(C4CCCC4)c3n2)CC1` (stereo not given): -51% (active).
The result for `Nc1nc(SCC2(CCl)COC2)c2[nH]cnc2n1` reads 108%; that for `O=C(N/N=C/c1ccc(O)cc1O)c1cccnc1`, 6.57% (active).
As to `COc1ccc(OC)c(C(=O)/C=C/c2cc3c(c(OC)c2OC)OCO3)c1`, the growth is 33.5%.
The result for `O=C1CSC(=S)N1/N=C/c1ccc(Cl)s1` reads 105%; that for `Cc1nc2cc(Nc3nc(Nc4ccc(F)cc4)nc(N4CCCC4)n3)ccc2n1Cc1ccccc1`, -63.3% (active).
Turning to `COc1cc(-c2nn(-c3cccc(NC(=O)Nc4ccc(Cl)c(Cl)c4)c3)cc2-c2ccncc2)ccc1Cl`, the growth is 2.14% (active).
The same measure for `Nc1nc(N)c2c(n1)NC(c1ccc(F)cc1)C1CCc3ccccc3C1=N2` (stereo not given): 5.4% (active); for `CS(=O)(=O)Nc1cccc(-c2cc(-c3ccccc3Cl)c(C#N)c(N)n2)c1`: -9.46% (active).
As for `CCN(C(=O)CCl)C(C)(C)C(SSSC(c1ccc(Cl)cc1)C(C)(C)N(CC)C(=O)CCl)c1ccc(Cl)cc1` (stereo not given), the growth was 5.76% (active).
The same measure for `CC(=O)Nc1nc(C(=O)N2N=C(C)/C(=C/c3cccs3)C2=O)cs1`: 103%.
For the molecule `C1=C[C@H]2O[C@@H]1c1ccc3[nH]ccc3c12`, the growth is 76.2%.
The result for `O=C1Nc2c(C(=O)O)cccc2/C1=N/c1n[nH]c(=S)s1` reads 89.4%; that for `CC1CN(CCO)CC(C)O1` (stereo not given), 108%; that for `COc1ccc(CCN(CC(=O)N(CC(N)=O)C2CCC[C@@H]2OCc2ccccc2)C(=O)CN(C(=O)CN(CCc2ccc(Cl)cc2)C(=O)CN(C(=O)CN(C)Cc2ccccc2F)[C@H](C)C2CCCCC2)[C@H](C)C2CCCCC2)cc1OC` (stereo not given in full), 14.7%.
In the case of `C[C@]1(O)CC(=O)[C@]2(O)C3=C(C=C[C@]2(O)C1)C(=O)c1c(O)cccc1C3=O`, the growth is -57.5% (active).
The result for `Cc1ccc(C(=O)Nc2ccc(CN3CCN(C)CC3)c(C(F)(F)F)c2)cc1C#Cc1cnc(N)cc1C#N` reads -63.8% (active); that for `CNC(=O)c1cc(Oc2ccc3c(c2)sc2nc(-c4ccc(NC(=O)[C@@H](NC(=O)OC)C(C)C)cc4)cn23)ccn1`, 28.4%; that for `O=C(N=Nc1c(O)[nH]c2ccccc12)Nc1ccc(Cl)cc1`, 81.7%.
The result for `CC1CCC(C)(C)c2ccccc21` (stereo not given) reads 99.6%.
The same measure for `Nc1c(Br)cc(Br)c2c1[nH]c(=O)c1ccccc12`: -20.4% (active); for `CC1(C)CC[C@]2(C(=O)O)CC[C@]3(C)C(=CCC4[C@@]5(C)C[C@@H](O)[C@@H]6OC(c7ccccc7O)OC[C@@]6(C)C5CC[C@]43C)C2C1` (stereo not given in full): 69.4%.
`Cc1ccc(/C=C2\COc3ccc(O)c(O)c3C2=O)cc1`: the growth is -18.5% (active).
The result for `O=C(/C=C/c1sc(Cl)nc1Cl)c1ccc(F)cc1` reads 40.9%; that for `COc1ccc2c(=O)cc(-c3ccccc3)[nH]c2c1`, 7.37% (active) and -4.48% (active).
Take `COc1ccc(Cn2cc3c(c2-c2cc(OC)c(OC)c(OC)c2)CCc2c(CN4CCCC4)noc2-3)cc1`: the growth is 50.7%.
Consider `N#Cc1c(-c2ccccc2)cc(-c2ccccc2)n(CCCCCC(=O)Nc2ccccc2N)c1=O`, for which the growth was 62.8%.
The result for `CCCCCC(CCCCC)C(=O)O` reads 116%; that for `COc1ccc2c(c1)N(CCO)C1=C(C(=O)OC1)C2c1ccc(OC)c(OC)c1` (stereo not given), 0.0938% (active); that for `CCN(CC)CCCC(C)Nc1cc(-c2cccc(OC(F)(F)F)c2)nc2ccc(N3CCCC3)cc12` (stereo not given), -56.3% (active).
`COc1cc(C(=O)c2cc(C)c3[nH]c4ccc(C)cc4c3c2C)cc(OC)c1OC`: the growth was -20.1% (active).
The same measure for `CC1(C)CC[C@]2(CO)CC[C@]3(C)C(=CC[C@@H]4[C@@]5(C)CC[C@H](NCO)C(C)(C)[C@@H]5CC[C@]43C)[C@@H]2C1`: -70.1% (active); for `Cc1ccc(Nc2ncnc3c2sc2ncccc23)cc1`: 93%; for `O=C1Cc2cc(O)ccc2O1`: 103%.
The same measure for `COc1cc2c(Nc3ccc(NC(=O)Nc4ccc(Cl)c(C(F)(F)F)c4)c(Cl)c3)ncnc2cc1OCCCN1CCN(C)CC1`: -70.1% (active).
